Among the data in PubChem BioAssay AID651951 (The Scripps Research Institute Molecular Screening Center, 2012) are inhibition values, retold here.

The inhibition is the change of the read-out against control, counted positive when it falls.

The campaign covered roughly 2,400 compounds. About 1,100 (46%) were called active.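 Rule for the calls: active = inhibition above the run cutoff, the mean inhibition of all test compounds plus 3 SD (cut at about 49% in these data); inactive = the rest.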 So high a share suggests a set chosen from earlier hits. A selection follows.

Chain of Trace amine-associated receptor 1 (Homo sapiens) (Q96RJ0 whole entry, looked up): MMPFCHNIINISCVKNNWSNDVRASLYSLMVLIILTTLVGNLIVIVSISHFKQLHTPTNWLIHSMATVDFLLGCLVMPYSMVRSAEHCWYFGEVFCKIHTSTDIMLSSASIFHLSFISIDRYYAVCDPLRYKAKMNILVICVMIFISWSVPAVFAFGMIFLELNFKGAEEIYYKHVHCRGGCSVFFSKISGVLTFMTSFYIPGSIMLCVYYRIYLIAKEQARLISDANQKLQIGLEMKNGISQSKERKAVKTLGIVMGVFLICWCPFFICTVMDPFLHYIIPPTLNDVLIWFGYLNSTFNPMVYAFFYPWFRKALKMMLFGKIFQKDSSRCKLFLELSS

The assay concerns the target Trace amine-associated receptor 1 (Homo sapiens) (UniProt Q96RJ0). Nature of the assay: TAAR1 desensitization by agonist hits, confirmation, counter-screen for TAAR1 agonist project, cell-based, fluorescence, tachyphylaxis (AID 651951).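 Note: beta-PEA stimulus applied at its EC80; loss of beta-PEA calcium signal after compound pretreatment read as receptor desensitization; 0% = DMSO with beta-PEA at EC80 and 100% = DMSO alone without agonist.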 The note with it: CHO RD-HGA16 hTAAR1, Fluo-8 calcium, beta-PEA response inhibition; at 3 µM; hits give high values. (Counterscreens check selectivity or assay interference.)
As to `CCCCC(=O)NNC(=S)NC(=O)C(c1ccccc1)c1ccccc1`, the inhibition was 107% (active). The value for `Nc1cc(OC(=O)c2ccccc2Br)nn1S(=O)(=O)c1ccccc1` was 11.7% (inactive). The value for `Cc1cccc(NC(=O)C(C)N2C(=O)C3C4CC(C(Br)C4Br)C3C2=O)c1` (centres undefined) was 52.5% (active); that for `CSc1nc(N)c(C#N)c(-c2ccccc2Cl)c1C#N` was 24.1% (inactive); that for `Nc1nnn(CC(=O)N/N=C/c2ccccc2)n1` was 17.8% (inactive).

`CC(Oc1ccc2ccccc2c1)C(=O)NNC(=S)NC(=O)c1ccco1` (centres undefined): the inhibition is 70.9% (active). Then `Nc1cccc2c1C(=O)N(Cc1nnc(-c3ccccc3Br)o1)C2=O`, with 26.5% (inactive); and `O=c1cnnc(Nc2ccccc2)[nH]1`, with 60.1% (active); and `N#Cc1ccc(OCCCN2CCC(C(O)(c3ccccc3)c3ccccc3)CC2)c(F)c1`, with 23.9% (inactive). Turning to `O=C(NCCc1ccccc1)/C(=C\c1ccc([N+](=O)[O-])cc1)NC(=O)c1ccccc1`, the inhibition is 7.67% (inactive). Then `CCc1ccc(-c2nn(-c3ccccc3)cc2CSC(=N)N)cc1`, with 25.1% (inactive). As for `COc1cccc(N(CC(=O)N2CCc3ccccc3C2)S(C)(=O)=O)c1`, the inhibition is 15.3% (inactive). Then `CCCSc1nc2c(c(=O)n(C)c(=O)n2C)n1Cc1ccc(C)cc1`, with 37.9% (inactive); and `NC(Cc1ccccc1)c1csc(Nc2cc(Oc3ccccc3)ncn2)n1` (centres undefined), with 65.7% (active). The value for `O=C(Nc1ccccc1)Nc1nnc(COc2ccccc2F)s1` was 72.4% (active); that for `Cc1ccc(Sc2cc(N3CCOCC3)nc(-c3ccccc3)n2)cc1` was 7.49% (inactive). Then `c1ccc2c(c1)C(=NC1CCCCC1)NC2=NC1CCCCC1`, with 42.2% (inactive).

Consider `COc1cc(OC)cc(C(=O)N[C@H](C(=O)OCC(=O)NC(C)c2ccccc2)C(C)C)c1` (some centres undefined), for which the inhibition was 12.6% (inactive). The value for `Cc1ccccc1NC(=S)NC(=O)Cc1ccc(Cl)cc1` was 81.5% (active). The value for `O=Cc1c(NCCc2cccc(F)c2)c2ccccc2[nH]c1=O` was 36.8% (inactive); that for `c1ccc(-c2csc(N3CCc4ccccc4C3)n2)cc1` was 15.3% (inactive). Then `O=C(Nc1cccc(NC(=O)c2ccc(Br)cc2)c1)c1ccccc1`, with -9.63% (inactive); and `CCc1ccccc1S(=O)(=O)Cc1ccc(C(=O)NCCc2ccccc2)o1`, with 77.1% (active).

As to `O=C(/C=C/[C@H]1O[C@@H](n2cnc3c(NC(=O)c4ccccc4)ncnc32)[C@H](O)[C@@H]1O)NCc1ccccc1`, the inhibition was -5.17% (inactive).

For the compound `C#CCOc1ccc(/C=C2/C(=O)NN(c3ccccc3)C2=O)cc1OC`, the inhibition was 39% (inactive). Then `CN(C(=O)CN(CCO)CC(=O)N(C)C(C)(C)Cc1ccccc1)C(C)(C)Cc1ccccc1`, with 94.8% (active). The value for `Nc1c(C(=O)c2cccs2)sc2nsc(SCCN3CCCCC3)c12` was 60.8% (active); that for `O=C(CSc1nc(-c2ccco2)cc(C(F)(F)F)n1)NCc1cccs1` was -5.52% (inactive).

Turning to `CCCCCc1c(-c2cccc(Br)c2)ncn1CCc1ccccc1OC`, the inhibition was 20.5% (inactive). With `Fc1ccc(NC(=S)N2CCc3[nH]c4ccccc4c3C2)cc1`, the inhibition is 28.1% (inactive).

With `NC(c1ccccc1)c1csc(NC(=O)Nc2cccc(C(F)(F)F)c2)n1` (centres undefined), the inhibition is 50.7% (active). The value for `CCOc1ccc(Br)cc1CSC(=N)N` was 67% (active); that for `Cc1ccccc1-c1nc(CS(=O)(=O)CC(=O)N2CCc3ccccc3C2)c(C)o1` was 25.5% (inactive). The value for `CCC(c1nnnn1Cc1ccco1)N(CCc1ccccc1)Cc1cc2cccc(C)c2[nH]c1=O` (centres undefined) was 20.6% (inactive).

For the compound `S=C(NCCCc1cnc[nH]1)NCCCN(Cc1ccc(Cl)c(Cl)c1)c1ccc(Br)cn1`, the inhibition is 59.7% (active). The value for `NC(=O)C1=C[C@H](c2csc3ccccc23)C[C@H](OCc2ccc(CO)cc2)O1` was 50.8% (active); that for `COc1ccc(C(=O)NC(=S)NNC(=O)CCc2ccccc2)cc1` was 68.4% (active); that for `CCCOc1ccc(-c2c(C(=O)N/N=C/c3ccco3)nnn2-c2nonc2N)cc1` was 13.2% (inactive). Then `O=C1CCCN2N=C(SCC(=O)Nc3ccc(Br)cc3)SC2=N1`, with 36.4% (inactive); and `Cc1cc2nc3c(=O)[nH]c(=O)nc-3n(C[C@H](O)[C@H](O)[C@H](O)CO)c2cc1C`, with 53.2% (active); and `O=C(Nc1ccc(Cl)cc1)N1CCc2[nH]c3ccccc3c2C1`, with 12.4% (inactive). Then `O=C(NCCc1ccccc1)C(=O)NCC1OCCN1S(=O)(=O)c1cccs1` (centres undefined), with 36.3% (inactive); and `CC(NC(=O)c1cc(-c2ccccc2)on1)c1ccccc1` (centres undefined), with 51.1% (active); and `O=C(Cc1ccc(Cl)cc1)NC(=S)Nc1ccccc1O`, with 106% (active). As to `CCOC(=O)Cc1csc(NC(=O)Nc2ccccc2)n1`, the inhibition is 28.9% (inactive). The value for `CN(C)CCCN(C(=O)c1ccc(S(=O)(=O)N2CCCCCC2)cc1)c1nc2ccc(Br)cc2s1` was 41.1% (inactive). In the case of `CN(C)CCCN(C(=O)c1ccc(S(=O)(=O)N2CCCc3ccccc32)cc1)c1nc2ccc(F)cc2s1`, the inhibition is 53.1% (active). The value for `COc1ccc(NC(=O)C(=O)NCC(c2ccco2)N2CCc3ccccc3C2)cc1` (centres undefined) was -6.26% (inactive); that for `O=[N+]([O-])c1cc(S(=O)(=O)NCCc2ccccn2)ccc1Cl` was 39% (inactive); that for `O=C1C=C(c2ccc(Cl)cc2)C(=O)N1Nc1ccccc1` was 72.8% (active). Then `Cc1cc(=O)oc2c(C)c(OCC(=O)NCCN3CCOCC3)ccc12`, with 2.28% (inactive); and `O=C(NNC(=S)NC(=O)c1cn(-c2ccccc2)nc1-c1ccccc1)c1ccncc1`, with 79.3% (active).

As for `Cc1cc(C)c2cc(C#N)c(N3CCNCC3)nc2c1`, the inhibition was 79.8% (active). Then `COc1ccc(OC)c(C(c2nnnn2C(C)(C)C)N2CCc3ccccc3C2)c1` (centres undefined), with 17.8% (inactive); and `CCCCCc1c(-c2ccc(OC)c(OC)c2)ncn1CCc1ccccc1OC`, with 97.1% (active). Then `COC(=O)c1[nH]c2cccc(C)c2c1NC(=O)CN1CCCc2ccccc21`, with 35.7% (inactive). The value for `O=C(N[C@H](C(=O)N1CCC[C@H]1C(=O)NCCc1ccccc1Cl)c1ccccc1)c1ccccc1` was 85.5% (active).

On to `OC(CNCCc1ccc(Cl)cc1Cl)COc1ccccc1` (centres undefined), for which the inhibition was 79.2% (active). Then `C[C@H](NC(=O)c1ccccc1)C(=O)OCC(=O)c1c[nH]c2ccccc12`, with 79.2% (active); and `S=C(NCCc1ccccc1)N1CCn2cccc2C1c1ccncc1` (centres undefined), with 83.2% (active); and `CCC(C(=O)Nc1ccc(C(C)C)cc1)c1ccccc1` (centres undefined), with 103% (active). Take `CCCn1c(O)c(CN2CCCC(C)C2)c(C)c(C#N)c1=O` (centres undefined): the inhibition is 55.8% (active). The value for `Cc1ccc(Cl)cc1N1CCN(C(=O)c2cccc3c(=O)c(C)c(-c4ccccc4)oc23)CC1` was 80.9% (active); that for `CCCCOc1ccc(CSC(=N)N)cc1[N+](=O)[O-]` was 12.3% (inactive); that for `Nc1nonc1-n1nnc(C(=O)N/N=C/c2ccc(Cl)cc2)c1-c1ccc2c(c1)OCO2` was 37.8% (inactive). Then `COc1ccc(C(=O)NNC(=S)NC(=O)c2ccccc2)cc1`, with 76.1% (active); and `Cc1c(CNCCc2ccccc2)c(C(=O)O)c(C)n1-c1ccccc1`, with 53.7% (active). The value for `CC(C)(C)CC(=O)Nc1nc(C(N)Cc2ccc(C(F)(F)F)cc2)cs1` (centres undefined) was 58.9% (active); that for `COc1ccc2c(c1)OC(O)(C(F)(F)C(F)F)CC2=O` (centres undefined) was 11.2% (inactive); that for `CN(C)c1ccc(/C=C2\NC(=S)N(Cc3ccccc3)C2=O)cc1` was 63.9% (active). On to `O=C(CCCN=C1NS(=O)(=O)c2ccccc21)OCC(=O)c1ccc(F)c(F)c1`, for which the inhibition was 37.4% (inactive). As for `Oc1ccc2ccc3cccc[n+]3c2c1`, the inhibition is 19.6% (inactive). Then `Cn1c(=O)c(=O)n(C)c2cc(S(=O)(=O)NCCc3ccccc3)ccc21`, with 73.1% (active). The value for `O=C1CCCC(O)=C1C=NCCc1ccccc1` was 32.1% (inactive); that for `COc1ccc(C(=O)NC(=S)NNC(=O)c2c(-c3ccccc3)noc2C)cc1` was 29.8% (inactive). The value for `COc1cc(OC)c(-n2cc(-c3ccc(Cl)cc3)[nH]c2=O)cc1Cl` was 79.8% (active); that for `c1ccc(C2CNCc3c2ccc2ccccc32)cc1` (centres undefined) was 95.2% (active). As to `Cc1ccc(S(=O)(=O)N(CC(=O)N2CCc3ccccc3C2)c2cccc(Cl)c2)cc1`, the inhibition is 29.8% (inactive). Then `COc1ccc(Cl)cc1C(=O)NNC(=S)NC(=O)/C=C/c1ccco1`, with 67.7% (active); and `COc1ccc(C(N)c2csc(NC(=O)Nc3cccc(C(F)(F)F)c3)n2)cc1` (centres undefined), with 44.9% (inactive). Then `CC(=O)Oc1ccc(Cn2c(C)c(C(=O)NCc3ccc(C#N)cc3)sc2=O)cc1`, with 72.9% (active). On to `Cc1ccc(NC(=O)CCN2CCc3ccccc3C2)cc1`, for which the inhibition is 78% (active). Then `COc1ccc(OC)c(NC(=S)N2CCc3ccccc3C2)c1`, with 40.2% (inactive); and `CCc1c(-c2ccccc2OC)ncn1CCc1ccccc1OC`, with 39.8% (inactive); and `CCC(c1nnnn1Cc1ccco1)N(CCc1ccccc1)Cc1cc2ccc(OC)cc2[nH]c1=O` (centres undefined), with 13.2% (inactive). The value for `CCCCCC(=O)NC(=S)NNC(=O)c1ccc([N+](=O)[O-])cc1` was 61% (active). Regarding `COc1cccc(-c2cnc(OC(C)(C)C)nc2OC(C)(C)C)c1`, the inhibition is 3.93% (inactive).

`Cc1ccc(O)c(NC(=S)NC(=O)COc2ccc(Br)cc2)c1`: the inhibition was 104% (active). Then `O=C(O)C1C2C=CC(O2)C1C(=O)NCCc1cccc(Cl)c1` (centres undefined), with 92.1% (active); and `c1ccc(Nc2nc(N3CCOCC3)c3ccccc3n2)cc1`, with 93% (active). Then `COCCCn1c(Cc2csc(Nc3cccc(Cl)c3)n2)nnc1SCC(=O)OC1CCCCC1`, with -2.24% (inactive); and `CCCCc1c(-c2ccc(Cl)cc2)ncn1CCc1ccccc1OC`, with 83.4% (active). Then `CC(=O)Nc1ccccc1Sc1ccc2c3c(cccc13)C(=O)N(c1ccc(C)cc1)C2=O`, with 5.11% (inactive); and `CCCc1cc(C(=O)Nc2ccc(C(=O)OC)cc2)cs1`, with 11% (inactive).

`CC(Oc1ccc(Cl)cc1)C(=O)OCC(=O)Nc1ncc(Cl)cc1Cl` (centres undefined): the inhibition is 7.27% (inactive).

Turning to `COc1ccc(C(=O)CN2C(=O)NC(C)(c3ccc(C)cc3)C2=O)cc1OC` (centres undefined), the inhibition is 10.7% (inactive).

`CCCCCCCCCCOC(=O)Cn1c(COc2ccc(C)cc2)[n+](C)c2ccccc21`: the inhibition is 102% (active).

`CCN(CC)c1ccc2oc(=O)c(C)nc2c1`: the inhibition was 25.7% (inactive). Then `CCCCCc1c(Cc2ccccc2)ncn1CCc1ccccc1OC`, with 88.8% (active); and `O=C(COC(=O)Cc1ccccc1F)NCCc1ccccc1`, with 86% (active); and `O=C(c1noc2c1CCCC2)N1CCc2ccccc2C1`, with 5.47% (inactive). As for `CCCc1ccc(OCC(=O)NNC(=S)NC(=O)c2ccco2)cc1`, the inhibition was 71.9% (active). With `S=C(Nc1ccc(Br)cc1)NC1CCN(Cc2ccccc2)CC1`, the inhibition was 48.3% (inactive).

As to `COc1ccc(CC(N)c2csc(NC(=O)Cc3ccccc3)n2)cc1` (centres undefined), the inhibition was 23.6% (inactive). The value for `c1ccc2c(c1)OCC(CNc1ncnc3nc[nH]c13)O2` (centres undefined) was 106% (active); that for `Cc1onc(-c2ccccc2)c1C(=O)NNC(=S)NC(=O)c1ccc(F)cc1` was 65.3% (active); that for `Cc1ccn2c(=O)c(C(=O)NCCC3=CCCCC3)c(O)nc2c1` was 65.7% (active). For `CCCC1CCC(=NNC(=S)NCCc2ccccc2)CC1` (centres undefined), the inhibition is 51.7% (active).

`O=C(Nc1ccncc1)Nc1ccc(F)cc1`: the inhibition is 76.4% (active). The value for `CCCCc1c(-c2ccc(Br)cc2)ncn1CCc1ccccc1OC` was 49.3% (active); that for `COc1ccc2cc(-c3[nH]ncc3CNCCn3nc(C)cc3C)ccc2c1` was 13% (inactive).

For the compound `Nc1c(NCCc2ccccc2)c2ccccc2oc1=O`, the inhibition was 53.6% (active). The value for `O=C(Nc1ccc(F)cc1)Nc1nnc([C@H]2C[C@H](O)[C@@H](CO)O2)s1` was 25.5% (inactive).

In the case of `NC[C@H](Cc1ccccc1)NCCc1cc(C(F)(F)F)cc(C(F)(F)F)c1`, the inhibition is 12.9% (inactive).
